S2 tox: reduces viability in counter-screen for ATXN expression inhibitors. Potency, µM (doses to about 56.7 µM), usual class: cytotoxic. AID 651635. 400,000 compounds, 0.49% hits. S2 cells (HEK-293 line with an ATXN2-luciferase reporter) viability, CellTiter-Fluor protease fluorescence, 24 h; further: nearly all actives have a fitted effect of over 40% in size
TGFb SMAD3 inh: blocks TGF-b signaling. HepG2 CAGA-GFP TGF-b/SMAD3 reporter, GFP fluorescence, 18 h; TGF-beta stimulated, 500 pg/mL final. Potency, µM (titrated, usually from 46.1 µM), without a hit: at the top dose activity, negative = inhibition, most hits filed as inhibitors. 410,000 compounds, 1.2% hits; further: on the % scale 0 is the no-effect control and ±100 the full control effect; nearly all actives have a fitted effect of over 65% in size
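Read-out: total well GFP (ex488/em500-530) summed from mean per-cell fluorescence. Cells: HEPG2 CAGA-GFP, 1% FBS DMEM, 18 h at 37 degrees C with 500 pg/mL final TGF-beta. Unstimulated wells served as the full-inhibition control; stimulated DMSO wells = 0%.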
HepG2 tox-1: counter-screen for TGF-b inhibitors: cytotoxicity in HepG2 cells; HepG2 CAGA-GFP viability, ATP luminescence, 18 h; Potency, µM (series often up to 46.1 µM), for inactives: at the top dose activity change, negative = cytotoxicity, most hits filed as cytotoxic; 410,000 compounds, 0.76% hits
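HepG2 CAGA-GFP cells (1000/well, DMEM with 1% FBS) received compound, then TGF-beta at 500 pg/mL final, and were incubated 18 hours at 37 degrees C. Viability was read by CellTiter-Glo luminescence. Media-only wells were set as complete cell-killing and DMSO as no toxicity.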
Gal4-VP16 FLuc: Gal4-VP16 reporter inhibition counter-screen; Drosophila S2 Gal4-VP16 UAS-luciferase, luminescence, 20 h; Potency, µM (titrated, usually from 53.6 µM), inactives show at the highest dose activity, negative = inhibition, hits mostly inhibitors; 310,000 compounds, 3.5% hits; AID 2546;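 further: Gal4-VP16 expression switched on by copper sulfate through the metallothionein promoter; on the % scale 0 is the no-effect control and ±100 the full control effect; nearly all actives have a fitted effect of over 50% in size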
ATXN2 expr inh: inhibitors of ATXN2 expression. HEK-293 ATXN2-luciferase reporter, luminescence, 24 h. AID 1745845. 360,000 compounds, 0.72% hits. Potency, µM (titrated, usually from 57 µM), for the others: at the top dose activity change, negative = inhibition, hits mostly inhibitors; further: on the % scale 0 is the no-effect control and ±100 the full control effect; nearly all actives have a fitted effect of over 55% in size
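ATXN2-luciferase reporter cells (luciferase flanked by upstream and downstream ATXN2 gene portions) were treated 24 h at 37 °C with compounds at up to 57 uM. SteadyGlo luminescence gave expression; GF-AFC fluorescence gave viability.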
RORgamma inh: inhibitors of mouse ROR gamma transcriptional activity. P51450. Drosophila S2 Gal4-RORgamma UAS-luciferase reporter, 20 h. Potency, µM (series often up to 53.6 µM), inactives show top-dose activity change, negative = inhibition, usual class: inhibitors. 310,000 compounds, 5.4% hits; further: on the % scale 0 is the no-effect control and ±100 the full control effect; nearly all actives have a fitted effect of over 60% in size
Target sequence (P51450 whole entry, looked up, the tested form may be a part): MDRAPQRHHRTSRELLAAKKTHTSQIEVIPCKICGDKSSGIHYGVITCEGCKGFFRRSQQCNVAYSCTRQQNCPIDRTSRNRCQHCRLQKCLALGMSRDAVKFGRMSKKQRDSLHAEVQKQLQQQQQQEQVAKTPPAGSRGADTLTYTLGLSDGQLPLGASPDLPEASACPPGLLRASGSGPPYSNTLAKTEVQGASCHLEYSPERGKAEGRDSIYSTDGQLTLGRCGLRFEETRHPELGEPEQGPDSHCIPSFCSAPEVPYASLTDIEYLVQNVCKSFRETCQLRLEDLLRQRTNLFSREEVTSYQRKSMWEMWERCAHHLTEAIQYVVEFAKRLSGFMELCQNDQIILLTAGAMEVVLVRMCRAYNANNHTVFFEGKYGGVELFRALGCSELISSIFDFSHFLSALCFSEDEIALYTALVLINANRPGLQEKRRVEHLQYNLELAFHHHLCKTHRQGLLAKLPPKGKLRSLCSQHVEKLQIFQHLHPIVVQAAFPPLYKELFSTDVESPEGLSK
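Drosophila Schneider cells stably carrying a metallothionein-driven Gal4 DBD–ROR gamma fusion and a UAS-Photinus luciferase reporter were exposed to compound for 1 hr, then induced with copper sulfate (700 uM final) for 20 hr at ambient temperature before luminescence reading.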
TGFb CAGA inh: TGF-b pathway inhibition, cherry-pick retest; HepG2 CAGA-GFP TGF-b reporter, GFP fluorescence, 18 h; cells stimulated with TGF-beta, 500 pg/mL; shares compounds with TGFb SMAD3 inh; 1,600 compounds, 63% hits; Potency, µM (titrated, usually from 46.1 µM), for inactives: at the top dose activity, negative = inhibition, usual class: inhibitors; further: on the % scale 0 is the no-effect control and ±100 the full control effect; nearly all actives have a fitted effect of over 65% in size
HepG2 tox-2: counter-screen for TGF-b inhibitors: cytotoxicity in HepG2 cells; AID 720535; Potency, µM (highest dose often 46.1 µM), inactives show top-dose activity, negative = cytotoxicity, most hits filed as inhibitors; HepG2 CAGA-GFP viability, ATP luminescence, 18 h; cells stimulated with TGF-beta, 500 pg/mL; shares compounds with TGFb SMAD3 inh; 1,600 compounds, 27% hits; further: on the % scale 0 is the no-effect control and ±100 the full control effect; nearly all actives have a fitted effect of over 70% in size
TGFb CCL64 inh: TGF-b inhibition, CCL64 orthogonal assay; shares compounds with TGFb SMAD3 inh; CCL64 CAGA-GFP reporter, TGF-b stimulated, GFP fluorescence, 18 h; Potency, µM (titrated, usually from 46.1 µM), inactives show top-dose activity, negative = inhibition, usual class: inhibitors; 1,600 compounds, 41% hits; further: nearly all actives have a fitted effect of over 65% in size
COP TGFb inh: blocks TGF-b signaling in HepG2 COP reporter; Potency, µM (highest dose often 46.1 µM), without a hit: top-dose activity, negative = inhibition, hits mostly inhibitors; 1,600 compounds, 3% hits; AID 720537; shares compounds with TGFb SMAD3 inh; HepG2 COP-GFP TGF-b reporter, GFP fluorescence, 18 h; cells stimulated by added recombinant TGF-beta; further: nearly all actives have a fitted effect of over 70% in size
* = called active by the depositor; i = inactive; ? = inconclusive; nt = no result shown; [ ] = dose if it differs, or a comment. Only some compounds are listed: those with a hit (about 6.3% of all), similar ones and a draw of the others. The call rests on the fitted dose curve; in most records, active means well fitted curve in the direction sought with a large enough effect; inconclusive means small, poorly fitted or top-dose-only effect, or another doubt; inactive means no such curve, though single readings can be large; an effect the other way counts as inactive or inconclusive. Potency means the concentration at half of the fitted maximal effect.

SMILES	S2 tox	TGFb SMAD3 inh	HepG2 tox-1	Gal4-VP16 FLuc	ATXN2 expr inh	RORgamma inh	TGFb CAGA inh	HepG2 tox-2	TGFb CCL64 inh	COP TGFb inh
Cc1ccc(CNc2ncnc3sc(C(=O)N4CCC(N5CCCC(O)C5)CC4)c(C)c23)o1 (configuration not stated)	i	nt	nt	nt	nt	nt	nt	nt	nt	nt
COC(=O)c1sc(NC(=O)c2cc(-c3ccccc3)nc3ccccc23)c(C#N)c1C	?	5.01µM*	-46.0%	-13.6%	?	15.6%	4.61µM*	?	3.26µM*	44.5%
O=C(Nc1ccc(N2CCOCC2)cc1)c1ccc([N+](=O)[O-])o1	?	5.62µM*	-61.1%	?	-6.1%	11.2µM*	11.6µM*	23.1µM*	?	12.9%
CN(C)c1nc(N/N=C/c2ccccc2O)nc(Nc2ccc(F)cc2)n1	i	12.6µM*	-23.9%	1.12µM*	?	0.224µM*	14.6µM*	?	?	-2.4%
COc1ccc(/C=C2/CSC/C(=C/c3ccc(OC)c(OC)c3)C2=O)cc1OC	3.98µM*	6.31µM*	-2.8%	nt	5.62µM*	nt	1.3µM*	3.26µM*	2.31µM*	9.0%
Cc1ccc(S(=O)(=O)/N=C2\C=C(Nc3ccc(O)cc3)C(=O)c3ccccc32)cc1	3.98µM*	1.26µM*	3.16µM*	nt	6.31µM*	nt	1.3µM*	2.31µM*	5.17µM*	?
O=C(Nc1ccc(S(=O)(=O)N2CCOCC2)cc1)c1ccc([N+](=O)[O-])s1	i	4.47µM*	-20.6%	nt	-25.7%	nt	1.64µM*	5.17µM*	-16.9%	29.1%
O=C(c1cccs1)N(Cc1nc2sc3c(c2c(=O)[nH]1)CCCC3)C1CCCC1	?	?	1.1%	-0.6%	-4.6%	-28.1%	?	?	?	29.0%
Cc1cc2nn(-c3ccc(Cl)cc3)nc2cc1N	nt	0.794µM*	-37.0%	?	nt	?	6.51µM*	2.59µM*	5.6%	40.1%
O=C(Nc1ccc(S(=O)(=O)N2CCOCC2)cc1)c1ccc([N+](=O)[O-])o1	?	6.31µM*	-179.6%	?	?	-11.2%	3.26µM*	13µM*	11.6µM*	?
COc1ccc(CNC(=O)CN2C(=O)c3ccc([N+](=O)[O-])cc3C2=O)cc1	i	6.4%	15.2%	19.2%	-3.0%	-6.8%	nt	nt	nt	nt
O=C(CSc1cccc[n+]1[O-])Nc1ccccc1Oc1ccccc1	i	?	-22.0%	7.94µM*	-42.9%	6.31µM*	-10.5%	5.9%	4.1%	-3.6%
O=c1[nH]cnc2scc(-c3ccc(-c4ccccc4)cc3)c12	i	0.6%	-20.7%	?	13.6%	-35.8%	nt	nt	nt	nt
COc1cccc(-c2cnc3c(NC=O)cc(-c4ccccc4Oc4ccccc4)cn23)c1	i	10µM*	-17.4%	nt	-23.4%	nt	11.6µM*	-20.5%	?	27.9%
Cc1cc(F)ccc1NC(=O)C1CSC2(C)CCC(=O)N12 (configuration not stated)	i	3.7%	23.8%	nt	-9.8%	nt	nt	nt	nt	nt
CNC(=S)N/N=C/C1=CCC2CC1C2(C)C (configuration not stated)	i	1.12µM*	-13.9%	2.51µM*	-0.3%	1.26µM*	?	-8.5%	?	-10.2%
COc1cc(C)c(S(=O)(=O)NC2CC(C)(C)NC(C)(C)C2)cc1C	i	-0.1%	-9.0%	5.2%	-9.2%	-4.9%	nt	nt	nt	nt
COc1ccc(-c2cc(C(F)(F)F)nc(SCC(=O)N3CCOCC3)n2)cc1OC	i	17.7%	4.3%	-17.6%	1.9%	?	nt	nt	nt	nt
COc1ccc(OC)c(CN2CCCC(C(=O)c3ccccc3SC)C2)c1 (configuration not stated)	?	?	-28.5%	3.3%	?	-2.3%	?	?	?	40.3%
COc1ccc(-c2cn3cc(Cl)ccc3n2)cc1OC	i	-23.6%	-47.1%	-3.4%	73.3%	19.3%	nt	nt	nt	nt
O=C(c1ccco1)N1CCN(c2ncnc3scc(-c4ccc(F)cc4)c23)CC1	i	17.8µM*	-12.2%	-15.5%	-10.1%	20.6%	16.4µM*	1.5%	2.0%	2.5%
CC(=O)Nc1ccc(N=Cc2c(O)c(C(=O)Nc3ccccc3)cc3ccccc23)cc1	i	7.08µM*	-46.1%	-4.0%	nt	4.1%	-9.2%	11.6µM*	4.61µM*	54.7%
CCOC(=O)C1CCN(C(=O)Cn2nc(C)n3c(cc4sccc43)c2=O)CC1	nt	?	-26.9%	nt	nt	nt	nt	nt	nt	nt
COc1ccc(-c2nc(NC(=O)C3CC(=O)N(c4ccc5c(c4)OCCO5)C3)sc2C)cc1 (configuration not stated)	?	11.2µM*	-1.5%	?	12.6µM*	?	6.51µM*	?	?	31.0%
Cc1cccc(/C=C(\c2nc3ccccc3[nH]2)S(=O)(=O)c2ccccc2)c1	?	10µM*	-91.6%	-78.1%	?	?	4.61µM*	4.61µM*	5.8µM*	?
COc1cccc(-c2cnc3c(NC=O)cc(-c4cccc(NC(C)=O)c4)cn23)c1	i	7.08µM*	-2.7%	nt	-38.9%	nt	5.8µM*	?	14.6µM*	56.4%
C=CCNc1ncnc2c1ncn2C1OC(CO)C(O)C1O (configuration not stated)	i	10µM*	7.94µM*	-9.6%	-6.5%	4.0%[10 µM]	10.3µM*	?	-18.2%	28.3%
O=C(Oc1ccc(Cl)c2cccnc12)c1ccco1	i	8.91µM*	-51.9%	1.58µM*	-19.6%	0.891µM*	-1.9%	-14.7%	22.1%	4.1%

Compound activity (PubChem)
